# PostGolgi yeast: phenotypic screen on post-Golgi transport, primary screen; 98,000 compounds, 0.9% hits; AID 739, 2007; inhibition, % at 10 µM; post-Golgi transport phenotypic cell assay;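 further: yeast cells grown in 1536-well plates; yeast grown about 18 h at 30C before absorbance read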
# Smad3 FoxH1 inh: Smad3/FoxH1 peptide binding inhibitors, primary screen, biochemical, TR-FRET. Mothers against decapentaplegic homolog 3 (Homo sapiens), P84022. TR-FRET Smad3/Dy647-FoxH1 peptide binding, europium anti-His. inhibition, % at 25 µM. 88,000 compounds, 0.29% hits. AID 630, 2007;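 active means compounds that reduce the energy-transfer binding signal between the protein and its labelled peptide by more than half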;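 further: 0% = Smad3 plus labelled peptide maximal FRET and 100% = peptide-only background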
# Cav3 T inh: Cav3.2 calcium influx blockers – cell-based, Fluo-4 calcium fluorescence, FDSS, MLSMR library, primary screen; Voltage-dependent T-type calcium channel subunit alpha-1H (Homo sapiens), O95180; Cav3.2-expressing cells; stronger effect = lower value; B-score at 10 µM; 100,000 compounds, 4% hits; AID 449739, 2010;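 active means single-dose well whose peak fluorescence ratio is a statistical outlier from its plate by either plate-standardised score or position-corrected B-score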
# DAT uptake mod: changed hDAT dopamine uptake under cocaine IC80, either direction, primary screen, cocaine antagonist project, cell-based, LLC-PK1 hDAT, [14C]-dopamine uptake, MLSMR; Sodium-dependent dopamine transporter (Homo sapiens), Q01959; LLC-PK1 hDAT cells, [14C]-dopamine uptake with cocaine IC80; actives deviate in either direction; B-score at 10 µM; 110,000 compounds, 1.3% hits; AID 449768, 2010;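 active means Z score or B-score, a plate-position-corrected score, falls beyond the plate's 99.7% confidence bounds, in either direction; inactive means both scores lie inside the 99.7% bounds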;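 further: scored against the spread of the other compound wells on the same plate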
# TNAP act mid DEA: human TNAP enzyme activators, primary screen, biochemical, luminescent, intermediate phosphate acceptor level; purified TNAP, CDP-star luminescence, 100 mM DEA, 30 min; stronger effect = higher value; scale: 0 levamisole-inhibited, 1 vehicle-only enzyme; activation factor at 20 µM; 64,000 tested, under 10 active; AID 813, 2007;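 active means activation factor of at least 2 at 20 µM, relative to controls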
# Target sequence (P05186 whole entry, looked up): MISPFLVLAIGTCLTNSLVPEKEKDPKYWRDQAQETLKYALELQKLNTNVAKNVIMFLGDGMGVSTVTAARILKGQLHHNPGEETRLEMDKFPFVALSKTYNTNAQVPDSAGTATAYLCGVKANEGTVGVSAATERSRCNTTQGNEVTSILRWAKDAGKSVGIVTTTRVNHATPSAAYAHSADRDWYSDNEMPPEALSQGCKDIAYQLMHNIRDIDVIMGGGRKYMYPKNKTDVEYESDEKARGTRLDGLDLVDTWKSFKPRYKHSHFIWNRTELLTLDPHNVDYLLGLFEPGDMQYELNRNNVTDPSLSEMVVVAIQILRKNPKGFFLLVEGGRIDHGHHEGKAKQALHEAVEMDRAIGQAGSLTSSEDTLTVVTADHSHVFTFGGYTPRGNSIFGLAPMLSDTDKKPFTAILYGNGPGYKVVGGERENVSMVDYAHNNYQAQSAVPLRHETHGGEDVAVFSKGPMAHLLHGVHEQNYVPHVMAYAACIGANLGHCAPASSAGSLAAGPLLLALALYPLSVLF
# PostGolgi ctrl: growth inhibition of yeast control strain, primary screen, counter-screen for post-Golgi transport modulator project; efflux-deficient yeast background strain, growth absorbance A615, 16 h; inhibition, % at 10 µM; 98,000 compounds, 5% hits
# The depositor's hits bear a star; / = no result shown; [ ] = dose if it differs, or a comment. Shown are actives, neighbours in structure and some others; about 8.7% of the full set was active somewhere. Unless noted, no stated cut-off is given here; in the data, active means inhibition above about 30%; inactive means the rest.
SMILES,PostGolgi yeast,Smad3 FoxH1 inh,Cav3 T inh,DAT uptake mod,TNAP act mid DEA,PostGolgi ctrl
CC(=O)[C@H]([C@@H](c1ccccc1)N1CCOCC1)N1CCOCC1,/,17,/,/,/,/
Cc1cccc(Nc2ccccc2C(=O)OCC(=O)N2CCOCC2)c1C,3,7,-0.053,0.025,1,35*
c1ccc(N(c2ccccc2)c2nc(N3CCCC3)nc(-n3ccnc3)n2)cc1,2,-11,/,/,0.9,32*
Cc1ccccc1Nc1nc(CSc2nnnn2-c2ccccc2)cs1,-11,2,-3.2,-8*,/,4
CN(CC(CC(=O)Nc1nncs1)c1ccccc1)S(=O)(=O)c1ccc(Br)cc1 (configuration not stated),1,-2,-9.5*,0.15,/,10
CSc1ncccc1C(=O)OCc1ccccc1F,-5,-7,-2.2,1.5,1,36*
COc1ccc(S(=O)(=O)NCCSc2ccc(Cl)cc2)cc1OC,/,-6,-3.1,0.95,/,/
CCOC(=O)c1nnc(-c2ccc(C)cc2)nc1Sc1ccc(Cl)cc1,21,1,0.37,-0.25,/,3
O=C(CSc1ccccc1)NCc1ccco1,/,4,0.85,-1,/,/
COc1ccc2c(c1)C=C(C(=O)NCc1ccc(Cl)cc1)CO2,19,/,-6.7*,0.0025,/,16
Cc1ccc(N(C)C(=O)N2CCN(S(=O)(=O)c3c(C)cc(C)cc3C)CC2)cc1,-6,6,-6*,0.31,/,24
N#CC(C#N)=Cc1cn(-c2ncc(C(F)(F)F)cc2Cl)c2ccccc12,21,/,0.44,-0.8,/,43*
COc1ccc(Cl)cc1-c1n[nH]c(=S)n1C1CCCCC1,-1,-2,-5*,1.3,/,18
CCCCCn1c(N2CCC(Cc3ccccc3)CC2)nc2c1c(=O)[nH]c(=O)n2C,/,12,-4.8*,1.6,1.1,/
Nc1c(-c2ccccc2)cnn1-c1cccc([N+](=O)[O-])c1,-2,/,0.78,-0.022,/,-18
CC(C)c1noc2ncc(C(=O)c3cc(Cl)cc(Cl)c3O)cc12,-13,-4,-6.5*,-0.49,/,12
Clc1ccc(-c2cnc(Oc3ccccc3)nc2)cc1,33*,/,0.098,-0.2,/,-8
CCN(Cc1ccccc1)C(=O)C1CCN(Cc2ccc(OC)c(OC)c2OC)CC1,-1,13,0.036,-0.11,1,9
CCn1c(CCNC(=O)c2cccs2)nnc1SCC(=O)Nc1cccc(Cl)c1,/,1,-1.3,1.1,/,/
CCOC(=O)c1cnn(-c2cc(Oc3cccc(C)c3)ncn2)c1N,15,/,0.64,-0.42,/,6
COc1cccc(NC(=O)CN(c2cccc(C(F)(F)F)c2)S(C)(=O)=O)c1,1,7,/,0.19,0.8,8
Cc1nc2sc(C(c3cccs3)N3CCC(C(N)=O)CC3)c(O)n2n1 (configuration not stated),2,-7,0.49,-0.042,0.8,-1
COc1cc(N/C(=N/S(=O)(=O)c2ccccc2)c2ccccc2)ncn1,-4,5,1.9,0.16,0.9,11
COC(=O)C(NC(=O)c1ccc(C)cc1)(Nc1cccc(C)n1)C(F)(F)F (configuration not stated),/,-2,-4.6*,1.2,/,/
Cc1cc2c3nonc3ccc2n1-c1ccccc1,5,/,-1.5,-0.3,1,35*
SMILES,PostGolgi yeast,Smad3 FoxH1 inh,Cav3 T inh,DAT uptake mod,TNAP act mid DEA,PostGolgi ctrl
Cc1ccc(C(=O)NC(=S)Nc2ccccc2C(F)(F)F)cc1C,5,/,-2.5,0.17,/,13
Cc1cc(Cl)ccc1OCc1nc(-c2ccc(O)cc2)n[nH]1,5,10,-0.58,/,0.9,96*
Cc1cc(/C=N\NC(=O)CC(=O)NC2CCCCC2)c(C)n1-c1ccc(Cl)c(Cl)c1,-7,/,-2.9,-3.7*,/,10
CC1CCC(C(C)C)C(OC(=O)CSc2nnc(N)s2)C1 (configuration not stated),4,-2,-4.8*,0.44,/,32*
O=C(C1=C[C@@H](c2ccc3c(c2)OCO3)C[C@@H](OCCCCO)O1)N1CCN(Cc2ccc3c(c2)OCO3)CC1,/,/,0.042,1.1,/,/
C=CCc1c(C)nc(SC)nc1Nc1ccc(C)cc1,-12,4,-2.6,0.13,/,32*
COc1cc(Br)c(C(C)NC(=O)c2ccccc2)cc1OC (configuration not stated),9,/,0.089,-0.37,/,-2
CS(=O)(=O)NCCSCc1ccccc1,6,-16,-0.45,-0.25,0.9,-3
CC1CC(C)CN(c2ncc3c(n2)CC(c2ccccc2Cl)CC3=O)C1 (configuration not stated),-4,1,-1.4,1.4,0.9,31*
Cc1c(Cl)cccc1NC(=O)CN1C(=O)CSc2ncccc21,-7,-7,-0.053,-0.37,0.9,9
O=C(CNC(=O)/C(=C\c1ccccc1)NC(=O)c1ccc(Br)cc1)OCc1ccccc1,-3,/,-6.6*,0.32,/,-6
CCC1CCCCN1CCCNC(=O)c1ccc2c(=O)n(Cc3ccc(OC)cc3)c(=O)[nH]c2c1 (configuration not stated),23,-1,-3,0.71,/,1
O=C(Nc1cnn(Cc2ccc(Cl)cc2Cl)c1)c1noc2c1CCCC2,-5,8,-4,1.3,0.9,33*
CC1CCCN(c2nc3c(c(=O)[nH]c(=O)n3C)n2Cc2ccccc2Cl)C1 (configuration not stated),2,/,-6.1*,0.33,1,34*
COc1ccccc1N1CCN(CC(O)COc2cccc3ccccc23)CC1 (configuration not stated),/,-4,-4.5*,1.2,0.9,/
CCOC(=O)c1ccccc1NC1c2ccccc2C(=O)N1c1cc(C)ccn1 (configuration not stated),2,11,-2.1,0.62,/,55*
Cc1nc2ncnn2c(C)c1CCC(=O)NCc1ccco1,10,3,-0.23,0.15,1,4
COc1ccc(-c2nc3ccccn3c2NCc2ccc3c(c2)OCO3)cc1,/,1,-4*,1.6,/,/
Cc1ccc(C(=O)OCC(=O)Nc2sc3c(c2C#N)CCCC3)cc1NC(=O)c1ccco1,13,1,-1,0.32,/,-9
COc1ccc(C(=O)O/N=C(\C)c2ccccc2)cc1,-8,/,-1.1,0.0021,/,4
